Compounds with a hit are over-represented: about 3.9% of the library has one in this group of screens.
NTR1 agonist: NTR1 (human) agonism | NTR1-U2OS beta-arrestin-GFP spot imaging, agonist mode | P30989 | actives 0.17% (n = 330,000) | activation, % at 20 µM;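 active = activation at or above 40% of the spot to cytoplasm intensity ratio, with at least 20 cells analyzed; inconclusive = wells under 20 cells, flagged as cytotoxic or low count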;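 also: 0% = DMSO without peptide and 100% = 100 nM NTR1 peptide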
Cardio protect: myocardial damage modulation in H9c2 cells | actives 0.63% (n = 360,000) | protection from H2O2 cell death, % at 20 µM | H9c2 cardiomyocytes, H2O2 injury protection, ATPLite, 2 h;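 active = compounds giving at least 50% protection of heart cells from peroxide-induced death in the single-dose screen, raw or plate-pattern-corrected value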;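 also: 0% = DMSO wells with peroxide and 100% = DMSO wells without peroxide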
ALR H2O2 inh: human ALR oxidase inhibition via reduced H2O2; P55789; purified ALR, DTT oxidation, H2O2 HRP-luminol luminescence; inhibition, % (concentration not given with the values); actives 3.8% (n = 290,000);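 active = mean replicate inhibition above about 79%, with every replicate also reaching it, limit read from the data; inconclusive = only one of the two criteria met; inactive = mean below limit and not every replicate reaching it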
Target sequence (P55789 whole entry, looked up): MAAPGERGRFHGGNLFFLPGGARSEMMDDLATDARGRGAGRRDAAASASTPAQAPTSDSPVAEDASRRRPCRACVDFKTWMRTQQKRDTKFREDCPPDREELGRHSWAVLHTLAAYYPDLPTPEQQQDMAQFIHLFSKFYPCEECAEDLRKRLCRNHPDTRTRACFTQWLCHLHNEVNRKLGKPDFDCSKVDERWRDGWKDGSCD
SUMO HTRF inh: SUMOylation inhibition. inhibition, % at 35 µM. HTRF SUMOylation assay, SAE1/SAE2 + UBC9, in vitro. P63279. AID 2006. actives 0.36% (n = 290,000); in the data active = inhibition above about 50%, passing the limit was not always enough; inconclusive = no clear call, values can overlap the other calls
Target sequence (P63279 whole entry, looked up): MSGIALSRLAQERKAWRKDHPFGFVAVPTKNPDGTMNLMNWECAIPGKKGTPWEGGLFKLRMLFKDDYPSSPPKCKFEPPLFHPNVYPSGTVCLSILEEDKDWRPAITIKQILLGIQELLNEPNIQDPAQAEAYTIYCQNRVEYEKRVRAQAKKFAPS
Active calls of the source: *; ? = inconclusive; nt = no result given.

SMILES	NTR1 agonist	Cardio protect	ALR H2O2 inh	SUMO HTRF inh
CN(C)c1ccc(CNC(=O)c2cc(S(=O)(=O)N3CCOCC3)cn2C)cc1	-1	2	98*	0
CCOC(=O)N(C)C[C@@H]1OCc2ccccc2-c2c(n(C)c3ccccc23)C(=O)N([C@H](C)CO)C[C@H]1C	nt	1	nt	nt
CCN1C(=O)CC(C(=O)NC)SC1=Nc1cc(Cl)c(O)c(Cl)c1 (stereo not given)	2	3	99*	1
CC1CCc2nc(/C(C#N)=C/c3ccncc3)sc2C1 (stereo not given)	2	-14	98*	32
COc1ccc(CC(=O)N/N=C(\C)CC(=O)Nc2ccc3c(c2)OCCO3)cc1	-1	4	nt	-8
COc1ccc(-n2c(O)c(/C=N/Nc3nc(C)cc(C)n3)c3ccccc3c2=O)cc1OC	1	62*	47	14
O=C1c2c(O)cc(O)cc2O[C@H](c2ccc(O)c(O)c2)[C@H]1O	2	-6	99*	nt
COc1cc(NC(=O)C(c2ccccc2)c2ccccc2)c(C(=O)O)cc1OC	2	8	92*	2
Cc1ccc(C(=O)OCC(=O)NC(C)C2CC3CCC2C3)cc1N (stereo not given)	1	-5	1	nt
O=C(CSc1nc(-c2ccccc2)c(-c2ccccc2)[nH]1)N1CCN(S(=O)(=O)c2ccccc2)CC1	2	5	2	-2
O=C(Nc1ccc(N2CCOCC2)cc1)C1CC(O)CN1S(=O)(=O)c1ccc(Cl)cc1 (stereo not given)	-1	-8	78*	2
CC(=O)Nc1ccc(NC2CCCCC2NS(=O)(=O)c2ccc(Cl)cc2)cc1 (stereo not given)	0	-2	99*	-2
CCCCCCCC/C=C\CCCCCCCC(=O)NCCc1ccc(O)c(O)c1	7	67*	36	nt
CC(C)(C)NC(=O)NC(=O)CN1CCCc2ccccc21	-1	-10	96*	12
CCOC(=O)C1(CC2CCCCO2)CCN(Cc2c(C)cc(C)cc2-n2cccn2)CC1 (stereo not given)	2	-11	-17	11
Cc1ccc(C(=O)O/N=C(\N)Cc2cccc3ccccc23)cc1	-1	-19	-12	0
CC1CCN(C(=O)CSc2nc3ccccc3c(=O)[nH]2)CC1	0	44	0	14
CCOC(=O)c1[nH]c2ccc(OC)cc2c1N=CN(C)C	-2	14	98*	36
CCn1nc([N+](=O)[O-])c(C(C#N)c2nc3ccccc3n2C)c(Cl)c1=O (stereo not given)	1	-7	nt	5
O=C(N/N=C/c1ccncc1)c1cccc(NC(=O)c2ccc(Cl)cc2)c1	3	11	-7	62*
O=C(c1ccc([N+](=O)[O-])cc1)N1CCN(c2cccc3[nH]ccc23)CC1	3	-4	99*	11
O=C(C1CCC(CNc2c(N3CCOCC3)c(=O)c2=O)CC1)N1CCN(c2ccccc2)CC1 (stereo not given)	-1	-2	87*	-1
CCOc1cc(/C=N\NC(=O)Cn2nnc3ccccc32)ccc1O	0	1	55	-14
N#C/C(=C/c1cccc(O)c1)C(=O)NCc1ccc(Cl)cc1	14	-5	0	8
Cc1cc(NC(=O)CSc2ccc3ccccc3c2)no1	2	-6	99*	19
SMILES	NTR1 agonist	Cardio protect	ALR H2O2 inh	SUMO HTRF inh
CC(=O)c1ccc(NC(=S)Nc2cccc3cnccc23)cc1	6	-10	25	98*
CCN(CC)CCn1c(=S)[nH]c2cc3c(cc2c1=O)OCO3	0	6	69	1
O=C(CCl)N(c1ccc(Cl)cc1)c1c[nH]c2ccccc12	19	-15	98*	-5
CC1Cc2nc(SCC(=O)Nc3ccc4c(c3)OCCO4)n(C)c(=O)c2S1 (stereo not given)	0	-8	94*	4
CCOc1cc(/C=C2/NC(=O)N(CC(=O)OC)C2=O)ccc1O	0	4	96*	5
Nc1ccc(N2CCN(C(=O)c3ccco3)CC2)cc1	-1	13	99*	-6
Cc1ccc(-c2csc(NC(=O)CSC3=NCCS3)n2)cc1	3	-13	100*	19
O=C(O)COc1ccccc1C(Nc1ccccn1)c1cc(Cl)c2cccnc2c1O (stereo not given)	1	16	nt	2
CC1Cn2c(nnc2-c2cccc(Cl)c2)S1 (stereo not given)	-2	-7	5	7
CC(=O)Nc1cccc(-c2csc(Nc3ccc(Cl)cn3)n2)c1	38	-10	98*	0
CCOC(=O)Cn1c(=N)n(CCOc2ccc(Br)cc2)c2ccccc21	2	1	-26	10
Cn1nc(-c2ccc(Cl)cc2)c2cc(C(=O)N3CCOCC3)sc21	-3	-2	95*	1
O=C(Nc1c2c(nc3c1CCC3)CCCC2)c1ccccn1	4	2	-2	-11
O=C1CSC(c2ccccc2[N+](=O)[O-])N1c1ccccc1 (stereo not given)	1	-1	99*	18
CCCC(c1nnnn1CC1CCCO1)N1CCN(c2ccccc2)CC1 (stereo not given)	-1	4	98*	6
O=C(CC1S/C(=N/N=C/C=C/c2ccccc2)NC1=O)Nc1ccc(Cl)c(Cl)c1 (stereo not given)	7	3	3	68*
CC(=O)c1cccc(NC(=O)Cn2cnc(S(=O)(=O)N3CCc4ccccc43)c2)c1	0	-2	-9	1
Oc1c(Br)cc(Br)cc1C=NCc1ccc(F)cc1	5	60*	-8	6
O=C(CCN1CCc2ccccc2C(c2ccccc2)C1)c1ccc2c(c1)OCCO2 (stereo not given)	6	-34	97*	-26
CCc1ccc(S(=O)(=O)Nc2cccc(-c3ccc4nncn4n3)c2)s1	3	8	1	29
Cc1ccc(N2C(=O)[C@@H]3C(c4cccnc4)=NO[C@@H]3C2=O)c(C)c1	-2	-9	-15	8
CCCCC1CCC(c2nc(-c3cccnc3)no2)CC1 (stereo not given)	5	-11	-3	12
O=C(CCCn1c(=S)[nH]c2cc3c(cc2c1=O)OCO3)N1CCN(c2ncccn2)CC1	1	10	20	12
O=C1CSC(c2cccc([N+](=O)[O-])c2)N1c1ccccc1 (stereo not given)	1	4	98*	-2
CC1=C(C(=O)OCCOc2ccccc2)C(c2coc3ccccc3c2=O)C2=C(CCCC2=O)N1 (stereo not given)	0	16	-4	17
SMILES	NTR1 agonist	Cardio protect	ALR H2O2 inh	SUMO HTRF inh
COc1ccc(Nc2cccc3ccccc23)cc1	0	-26	?	nt
O=C(Oc1ccc(/C=N/NC(=O)c2ccccc2O)cc1)c1ccccc1	-1	-28	-17	5
CCCCn1c(-c2csc3c2CCCC3)n[nH]c1=S	4	nt	9	11
Cc1ccc(C(=O)NNc2c3ccccc3nc3ccccc23)cc1	16	7	22	-10
Cc1cccc2nc(CSCc3ccco3)cn12	0	1	98*	23
Nc1nc2nonc2nc1N	-1	4	-20	11
CCSc1ncc(/C=N/Nc2ccccc2)n1C	3	-13	99*	10
O=C(Nc1ccc(O)cc1)N1CCOCC1	0	-1	99*	12
